# Screening results from PubChem.
# The list is not random: actives were taken first. Their share in the collection is about 4.1%.
# NALP1 yeast inh – inhibitors of NALP1 inflammasome in yeast; S. cerevisiae NALP1/ASC/caspase-1 growth, X-gal OD620, 72 h; inhibition, % at 10 µM; hit rate 0.61% among 280,000; AID 2071; in the data active = inhibition mostly above about 24%, no sharp cut-off; inactive = mostly below about 32%
# PfHsp90 yeast 2 – growth inhibition of yeast expressing Plasmodium Hsp90 | S. cerevisiae expressing PfHsp90, BacTiter-Glo ATP, 48 h; yeast lacking PDR1 and PDR3 efflux regulators | inhibition, % at 9.4 µM | hit rate 0.32% among 310,000;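 active = every replicate shows inhibition above about 80%, whatever the replicate mean, limit read from the data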
# NALP3 yeast inh – blocks the NALP3 inflammasome reconstituted in yeast; Yeast reconstituted NLRP3/ASC/caspase-1, beta-gal luminescence, 24 h; inhibition, % at 10 µM; hit rate 0.39% among 330,000; AID 2825;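 active = inhibition of 50% or more; inactive = inhibition below 50%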
# TIM10 inh – TIM10 yeast growth inhibition; AID 463195; S. cerevisiae TIM10 strain growth, BacTiter-Glo luminescence, 24 h; inhibition, % at 10 µM; hit rate 1.4% among 330,000;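 active = inhibition of 40% or more at the single tested concentration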;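 note: wild-type TIM10 isogenic control strain grown at permissive 25 °C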
# tim10-1 inh – inhibits growth of tim10-1 mutant yeast | inhibition, % at 20 µM | hit rate 2.2% among 330,000 | AID 463190 | S. cerevisiae tim10-1 ts strain growth, BacTiter-Glo, 24 h;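 active = inhibition of at least 40%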;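 note: mutant grown at 25 °C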
# tim23-1 inh – growth inhibitors of tim23-1 mutant yeast | S. cerevisiae tim23-1 growth, BacTiter-Glo luminescence, 24 h | inhibition, % at 20 µM | hit rate 1.3% among 330,000;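 active = growth inhibition of the mutant yeast at or above 50%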;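 note: temperature-sensitive mutant grown at 25 °C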
# tim10-1 conf – confirmation of tim10-1 mutant yeast growth inhibitors. shares compounds with tim10-1 inh. S. cerevisiae tim10-1 ts strain growth, BacTiter-Glo, 24 h. inhibition, % at 20 µM. hit rate 56% among 7,400;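 active = inhibition of yeast growth at or above a set limit in either of two repeat tests at 20 µM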;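 note: tim10-1 mutant grown at permissive 25 °C to find synthetic lethal compounds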
# A number is an active result; n = inactive; x = no result shown.
SMILES,NALP1 yeast inh,PfHsp90 yeast 2,NALP3 yeast inh,TIM10 inh,tim10-1 inh,tim23-1 inh,tim10-1 conf
COc1ccc(C/C(C)=N/NC(=S)Nc2ccc(C(C)C)cc2)cc1,n,n,n,n,40,n,n
CC(=O)Nc1ccc(S(=O)(=O)NCCC(=O)OCC(=O)NCc2ccccc2)cc1,x,n,n,n,n,n,x
CCOc1ccccc1NC(C)C(=O)Nc1cc(C(F)(F)F)ccc1N1CCOCC1 (centres undefined),n,n,n,n,40.3,n,n
COc1cc(C(=O)NCC(=O)OCc2ccc(F)cc2)cc(OC)c1OC,x,x,n,n,n,n,x
CC1CCN(S(=O)(=O)c2ccc(NC(=O)Cc3cccs3)cc2)CC1,n,x,n,n,54,n,36
COc1cccc(C(=O)N2N=C(c3cccc(OC)c3)CC2(O)C(F)(F)F)c1 (centres undefined),n,n,n,n,40,n,n
COc1ccc(OC)c(C(C)NC(=S)NC2CCCCC2)c1 (centres undefined),n,n,n,n,42.4,n,n
Cc1ccc(-c2nn(CCC#N)cc2C=C(C#N)C#N)cc1,n,n,n,n,45,n,n
O=C(COc1ccc(Br)cc1Br)NC(=O)NC1CCCC1,n,n,n,n,n,n,x
CCCCc1cc(=O)oc2cc(OC(C)C(=O)NCc3ccccn3)c(Cl)cc12 (centres undefined),n,n,n,n,41.3,n,n
O=C(COC(=O)Cc1ccc(Br)cc1)NCc1ccc2c(c1)OCO2,x,x,n,n,n,n,x
CC1CCC/C(=N\NC(=S)NCc2ccccc2)C1 (centres undefined),n,n,n,n,41,n,32
Nc1ccc(C(=O)N/N=C/c2cn(Cc3ccccc3)c3ccccc23)cc1,n,n,n,n,n,n,x
COc1cccc(NC(=S)Nc2cccc3ccccc23)c1,n,n,n,n,55.3,n,n
CCn1c(C)cc(O)c(C(=O)Nc2cccc(Cl)c2)c1=O,n,n,n,n,45,n,n
COc1ccc(/C=C2\SC(=O)N(CCNC(=O)Cc3coc4cc(OC)ccc34)C2=O)cc1,n,n,n,n,n,n,x
COc1ccc(Cl)cc1S(=O)(=O)NCc1nc2nc(C)cc(C)n2n1,n,n,n,n,n,n,x
O=C(NCC1CCOCC1)c1ccc2nc(Cc3cccc(Cl)c3)oc2c1,n,n,n,n,n,n,x
O=C(c1ccc(-n2cnnn2)cc1)N(C1CCCCC1)C1CCCCC1,n,n,n,n,n,n,x
CS(=O)(=O)c1ccc(Cl)c(NC(=O)c2cc(=O)[nH]c3ccc(S(=O)(=O)N4CCOCC4)cc23)c1,x,n,n,n,n,n,x
O=C(O)CCS(=O)(=O)c1nc(-c2cccs2)cc(C(F)(F)F)n1,n,n,n,n,n,n,x
CN1CC(c2ccc(C#N)cc2)C2(COc3ccccc3C2=O)C12C(=O)Nc1ccccc12 (centres undefined),n,n,n,n,40.2,n,40.0
N#C/C(C(=O)N1CCCCC1)=C1/N=C(NC(=O)c2ccc(F)cc2)c2ccccc21,n,n,n,n,44.2,n,n
CC1CCN(S(=O)(=O)c2cccc(C(=O)Nc3nccs3)c2)CC1,n,n,n,n,48,n,35
O=C(Nc1nnc(C2CC2)s1)c1cncc(Br)c1,x,n,n,n,n,n,x
SMILES,NALP1 yeast inh,PfHsp90 yeast 2,NALP3 yeast inh,TIM10 inh,tim10-1 inh,tim23-1 inh,tim10-1 conf
Cc1nn(-c2ccccc2)c(Cl)c1/C=N/NS(=O)(=O)c1ccc(Br)cc1,n,n,n,n,42.5,n,n
O=[N+]([O-])c1ccc(C2CC(c3ccccc3)=Nc3ccccc3S2)cc1 (centres undefined),n,n,n,n,42.5,n,n
O=[N+]([O-])c1cccc(-c2cnc3ccccc3n2)c1,n,n,n,n,n,n,x
CCn1nc(NC(C)=O)c2cc3cccc(C)c3nc21,n,n,n,n,n,n,x
CO/N=C/CC(=O)c1cnc(-c2ccc(Cl)cc2)s1,n,n,n,n,41,n,n
Cc1nc2cc(-c3sccc3-n3cccc3)nn2c(C)c1C,n,n,n,n,46,n,34
O=C1ON=C(c2ccccc2)/C1=C/c1ccco1,n,x,n,n,n,n,x
CC(=NO)c1ccc2c(c1)C(=NO)c1ccccc1-2,x,n,x,x,x,x,x
O=C(Nc1ccc(N2CCN(C(=O)c3cccs3)CC2)cc1)c1cccc(F)c1,n,n,n,n,48,n,33
CCOc1ccc(CNC(=O)Cn2ccc3cc(S(=O)(=O)N4CCCC4)ccc32)cc1,n,n,n,n,n,n,x
COC(=O)c1ccc(NC(=O)COC(=O)COc2cccc3c2OC(C)(C)C3)cc1,x,n,n,n,n,n,x
Cc1c(C)c2ccc(OCC(=O)N3CC[C@@]4(O)CCCC[C@H]4C3)c(C)c2oc1=O,n,n,n,n,n,n,x
Cc1ccc(NC(=S)NNC(=O)c2ccc(N3CCOCC3)c([N+](=O)[O-])c2)cc1Cl,n,n,n,n,n,n,x
CC(C)N(C(=S)Nc1cccc(C(F)(F)F)c1)C(C)c1ccccn1 (centres undefined),n,x,n,n,43,n,n
COc1cc(C=C(c2nc3ccccc3s2)c2nc3ccccc3s2)ccc1O,x,n,n,n,51,n,39
COc1ccc2c(CC(=O)NCCN3C(=O)S/C(=C\c4cccnc4)C3=O)coc2c1,n,n,n,n,50,n,n
CCCCOc1ccc(C(=O)NCC(=O)NC(C)CCc2ccccc2)cc1 (centres undefined),n,n,n,n,n,n,x
CCCCOc1ccc(N(CC(=O)NC2CCCCC2)C(=O)CCC(=O)Nc2ccccn2)cc1,n,n,n,n,n,n,x
CC(=O)NC(c1ccc(C)cc1)c1cc([N+](=O)[O-])c2cccnc2c1O (centres undefined),n,n,n,n,n,n,x
Cc1nnc(SCCC(=O)Nc2ccccc2Cl)o1,n,n,n,n,n,n,x
CC(=O)c1ccc(N2CCN(C(=O)c3ccc(C(=O)c4ccccc4)cc3)CC2)cc1,x,n,n,n,n,n,x
Cc1cc(C(=O)Cn2nc(C(=O)O)c3ccccc3c2=O)c(C)n1-c1ccccc1,n,n,n,n,42,n,n
COc1ccc(-c2csc(N3CCN(C(=O)c4ccccc4)CC3)n2)cc1,n,x,n,n,42.3,n,33.4
Cc1cc(C)c(C(=O)N2CCCC(N3CCN(c4cccc(C(F)(F)F)c4)CC3)C2)o1 (centres undefined),n,n,n,n,44.2,n,n
